The values below come from PubChem BioAssay (Tox21).

Structures are written as SMILES. Where “and” joins values, the source holds several entries; their conditions need not be identical. Equal values may be shown once. Results filed as inconclusive are left out. Values without a mark were called inactive. Calls of active or inactive are those of the source. Calls follow the shape of the dose curve; as a rule, active = well fitted inhibition curve with a large enough effect in the repeat runs; inconclusive = weak or mixed curves; inactive = no such curve, though single readings can be large or run the other way.
% is scaled to controls: 0 for no effect and ±100 for the full control effect; potency is read from the fitted curve at half-maximal effect.

The assay can be described thus: qHTS assay to identify small molecule antagonists of the thyroid receptor (TR) signaling pathway (AID 743065). Also: nearly all actives have a fitted effect of over 55% in size. Conditions: GH3.TRE-Luc, T3-stimulated luciferase inhibition, 23.5 h; series mostly up to 70.3 µM; activity, negative = inhibition: at the top concentration. The source says:
U.S. Tox21 Program National Center for Advancing Translational Sciences [NCATS] NIH Chemical Genomics Center [NCGC] U.S. Environmental Protection Agency [EPA] National Institutes of Environmental Health Sciences [NIEHS] National Toxicology Program [NTP] U.S. Food and Drug Administration [FDA] Tox21 Assay Overview: Thyroid receptor (TR), a nuclear hormone receptor, plays an important role in development, proliferation, differentiation, metabolism, brain function, and cardiovascular system. […] To profile the Tox21 10K compound library in TR signaling, a cell-based GH3-TRE-Luc assay (GH3.TRE-Luc cell line, developed by the laboratory of Dr. Albertinka J. Murk, Wageningen University) was used to measure the inhibition of TR. GH3 (rat pituitary tumor) cells stably expressing a TR activity sensor consisting of two TR response elements and a luciferase reporter gene.
Tox21 Assay Protocol Summary: GH3.TRE-Luc cells were dispensed at 1500 cells/4 uL/well into 1536-well white solid bottom plates using a Multidrop Combi dispenser (Thermo Fisher Scientific Inc., Waltham, MA). After the assay plates were incubated at 37 C for 4 hours, 23 nL of library compound or DMSO controls was transferred to the assay plates by a pintool station (Kalypsys, San Diego, CA), followed by addition of 1 ul of T3 (1 nM, final concentration in the wells) to stimulate TR transactivation. The assay plates were incubated at 37 C for 23.5 h, and then 1 uL of CellTiter-Fluor reagent (Promega, Madision, WI) of measuring cytotoxicity was added to each well using a Bioraptr Flying Reagent Dispenser (FRD) workstation (Beckman Coulter, Indianapolis, IN, USA). The plates were incubated at 37 C and 5% CO2 for additional 30 min, and fluorescence intensity was measured by a ViewLux plate reader (PerkinElmer, Shelton, CT). For measuring luciferase reporter gene activity, 4 uL of ONE-Glo Luciferase Assay reagent (Promega) was added to each well using a Bioraptr FRD (Beckman Coulter), followed by 30 min incubation at room temperature. The luminescence intensity of plates was recorded by a ViewLux plate reader (PerkinElmer, Shelton, CT).
On the technique in general: In qHTS, concentration-response curves come from the screen itself.
On to `CNC(C)(C)Cc1ccccc1`, for which the “activity, negative = inhibition” value was 6.79% [at 32.5 µM].

As for `CC(Cc1ccc(OCC(=O)O)cc1)NCC(O)c1csc(C(F)(F)F)n1` (stereo not given), the “activity, negative = inhibition” value was 13.3%.

Regarding `CC(C)NCC(O)c1ccccc1Cl` (stereo not given), the “activity, negative = inhibition” value is 1.44%.

Consider `CCOC(=O)CCN(SN(C)C(=O)Oc1cccc2c1OC(C)(C)C2)C(C)C`, for which the “activity, negative = inhibition” value is 16.6%.

Turning to `CN1CCc2cc3c(cc2C1O)OCO3` (stereo not given), the “activity, negative = inhibition” value is -4.28% [at 95 µM].

Consider `Oc1ccc(Cl)c(Cl)c1`, for which the Potency is 60.2 µM (active).

Turning to `BrCCCBr`, the “activity, negative = inhibition” value was 6.72% [at 95 µM].

With `COc1c2c(cc3c1OCO3)CCN(C)C2`, the “activity, negative = inhibition” value was 2.15% [at 32.5 µM].

`Cc1cnc2c(C(=O)O)c(Cl)ccc2c1`: the “activity, negative = inhibition” value was 3.79%.

Regarding `ClSC(Cl)(Cl)Cl`, the “activity, negative = inhibition” value was 26.4%.

For the compound `Oc1ccc2[nH]cc(CCCCN3CC=C(c4ccccc4)CC3)c2c1`, the Potency is 11.9 µM (active).

Turning to `O=P(Cl)(Cl)Cl`, the “activity, negative = inhibition” value is -0.449% [at 95 µM].

As for `c1ccc2c(c1)cc1ccc3cccc4ccc2c1c34`, the “activity, negative = inhibition” value was 16.4% [at 95 µM].

As to `CN(C)C(=S)SSC(=S)N(C)C`, the Potency was 94.4 nM (active) and 269 nM (active) and 15.4 nM (active).

In the case of `CN/C(=N\[N+](=O)[O-])NCc1cnc(Cl)s1`, the “activity, negative = inhibition” value was -3.59%.

Consider `COC(=O)c1ccccc1S(=O)(=O)NC(=O)Nc1nc(C)nc(OC)n1`, for which the “activity, negative = inhibition” value is 0.113%.

As for `Nc1cc(Cl)ccc1Cl`, the “activity, negative = inhibition” value is 7.58%.

As to `N#CC(C#N)=NNc1cccc(Cl)c1`, the Potency is 0.969 µM (active).

Take `S=C=Nc1ccccc1`: the “activity, negative = inhibition” value is 0% [at 95 µM].

On to `CCCCCCCCCCCCCCn1cc[n+](C)c1`, for which the Potency is 1.09 µM (active) and 3.81 µM (active).

Take `N#Cc1c[nH]cc1-c1cccc2c1OC(F)(F)O2`: the Potency was 12.2 µM (active).

With `CCNc1nc(NC(C)C(C)C)nc(SC)n1` (stereo not given), the “activity, negative = inhibition” value was -8.59%.

For `Clc1c(Cl)c(Cl)c(Cl)c(Cl)c1Cl`, the activity, negative = inhibition was 0.884% [at 8.44 µM].

For `O=[N+]([O-])c1cc(C(F)(F)F)c(Cl)c([N+](=O)[O-])c1Nc1ncc(C(F)(F)F)cc1Cl`, the Potency was 2.17 µM (active).

As for `Clc1ccc(C(c2ccc(Cl)cc2)C(Cl)Cl)cc1`, the Potency was 24.7 µM (active) and 43.3 µM (active).

For the compound `CC(C)(C)c1ccc(OP(=O)(Oc2ccccc2)Oc2ccccc2)cc1`, the Potency was 27.5 µM (active).

Take `CC(C)=CCN1CC[C@@]2(C)c3cc(O)ccc3C[C@@H]1[C@@H]2C`: the Potency was 21.4 µM (active).

On to `CN1CCc2cc(Cl)c(O)cc2[C@H]2c3ccccc3CC[C@@H]21`, for which the Potency was 13.3 µM (active).

As to `CNC(=O)/C=C(\C)OP(=O)(OC)OC`, the “activity, negative = inhibition” value was 0.173%.

For `[O]=[Cr][O][Cr]=[O]`, the “activity, negative = inhibition” value was -0.122% [at 95 µM].

For `CC1CCCC1`, the “activity, negative = inhibition” value was -8.66%.

Regarding `CCCCn1cc[n+](C)c1.[Cl][Fe-]([Cl])([Cl])[Cl]`, the “activity, negative = inhibition” value was -2.09%.

As to `O=S1OCC2C(CO1)C1(Cl)C(Cl)=C(Cl)C2(Cl)C1(Cl)Cl` (stereo not given), the Potency is 61.2 µM (active) and 61.1 µM (active).

`C[C@H]1[C@H](c2ccc(Cl)cc2)SC(=O)N1C(=O)NC1CCCCC1`: the Potency is 61.1 µM (active).

Consider `C=CCOC(=O)c1ccccc1N`, for which the “activity, negative = inhibition” value is 0% [at 95 µM].

Consider `ClC1=C(Cl)[C@]2(Cl)[C@H]3[C@H]([C@@H]4C=C[C@H]3C4)[C@@]1(Cl)C2(Cl)Cl`, for which the Potency is 54.5 µM (active).

In the case of `O=[N+]([O-])c1ccc(Cl)c(Cl)c1Cl`, the “activity, negative = inhibition” value is -7.04%.

As to `O=S1(=O)OCC2C(CO1)C1(Cl)C(Cl)=C(Cl)C2(Cl)C1(Cl)Cl` (stereo not given), the Potency was 48.6 µM (active).

With `CC(C)[C@@H](Nc1ccc(C(F)(F)F)cc1Cl)C(=O)OC(C#N)c1cccc(Oc2ccccc2)c1` (stereo not given in full), the “activity, negative = inhibition” value was -6.54%.

Turning to `Nc1ccc(N=Nc2ccccc2)cc1`, the “activity, negative = inhibition” value is 5.11%.
